The full data set covers some 7,900 targets. This sample favours those with a hit. About 0.6% of all pairs of compound and target were hits.
What was measured:
Experiment in all cases: log2 fold change, soluble protein after heating vs DMSO (PISA); higher = thermal stabilisation; K562 cells, 10 uM, 30 min; active = over 0.2 and 3.5 SD of the protein, either way, in both replicates (recomputed)
[1] = compound: NC(=O)Nc1cc(-c2cccc(F)c2)sc1C(=O)N[C@H]1CCCNC1
Procedure, shortened: (§1)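 Thermal stability values are relative to control samples and come from duplicates. They are expressed as log2 fold changes. For measurement, K562 cells (2×10^6 cells/mL) received 10 μM compound for 30 min, and aliquots were heated for 3 min over 48°C-58°C, pooled, and extracted at 4°C in PBS with 0.5% NP-40. Soluble protein, the supernatant after 21,000xg for 90 min, was quantified by TMTpro 16plex LC-MS/MS with equalised channel sums.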

[2] = compound: NC(=O)c1cnc(N[C@@H]2CCCC[C@@H]2N)nc1Nc1cccc(-n2nccn2)c1
Procedure, shortened: as §1

[3] = compound: NC1(c2ccc(-c3nc4ccn5c(=O)[nH]nc5c4cc3-c3ccccc3)cc2)CCC1
Procedure, shortened: as §1

[4] = compound: NCC(=O)Nc1ccc(-n2nc(C(F)(F)F)cc2-c2ccc3c(ccc4ccccc43)c2)cc1
Procedure, shortened: as §1

entinostat = compound: Nc1ccccc1NC(=O)c1ccc(CNC(=O)OCc2cccnc2)cc1 [entinostat]
Procedure, shortened: as §1

vorinostat = compound: O=C(CCCCCCC(=O)Nc1ccccc1)NO [vorinostat]
Procedure, shortened: as §1

citarinostat = compound: O=C(CCCCCCNC(=O)c1cnc(N(c2ccccc2)c2ccccc2Cl)nc1)NO [citarinostat]
Procedure, shortened: as §1

silmitasertib = compound: O=C(O)c1ccc2c(c1)nc(Nc1cccc(Cl)c1)c1ccncc12 [silmitasertib]
Procedure, shortened: as §1

[5] = compound: O=C1NC(=O)C(c2cnc3ccccn23)=C1c1cn2c3c(cc(F)cc13)CN(C(=O)N1CCCCC1)CC2
Procedure, shortened: as §1

[6] = compound: c1cc(OCCN2CCCCC2)cc(-c2n[nH]c3ccc(-c4nnc[nH]4)cc23)c1
Procedure, shortened: as §1

entospletinib = compound: c1cn2cc(-c3ccc4cn[nH]c4c3)nc(Nc3ccc(N4CCOCC4)cc3)c2n1 [entospletinib]
Procedure, shortened: as §1

Measured: log2 fold change

SURF2 (UniProt Q15527)
Chain of UniProt Q15527 (Q15527 whole entry, looked up): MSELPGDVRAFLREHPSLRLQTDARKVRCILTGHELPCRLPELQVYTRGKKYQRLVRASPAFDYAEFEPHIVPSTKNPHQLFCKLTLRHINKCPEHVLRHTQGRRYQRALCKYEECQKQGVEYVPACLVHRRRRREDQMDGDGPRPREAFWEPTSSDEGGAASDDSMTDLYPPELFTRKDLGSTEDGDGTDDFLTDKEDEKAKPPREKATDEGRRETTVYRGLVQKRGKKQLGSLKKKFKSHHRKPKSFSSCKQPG
inactive: [1] 0.019 | [2] 0.076 | [3] 0.033 | [4] 0.088 | entinostat -0.012 | vorinostat -0.009 | citarinostat 0.06 | silmitasertib 0.079 | [5] -0.004 | [6] -0.018 | entospletinib 0.047

SUPT16H (UniProt Q9Y5B9)
inactive: [1] -0.017 | [2] -0.111 | [3] -0.183 | [4] -0.158 | entinostat 0.207 | vorinostat 0.178 | citarinostat 0.198 | silmitasertib 0.109 | [5] -0.227 | [6] 0.025 | entospletinib -0.055

SPTBN4 (UniProt Q9H254)
inactive: [1] 0 | [2] -0.09 | [3] -0.095 | [4] 0.033 | entinostat 0.014 | vorinostat 0.026 | citarinostat 0.05 | silmitasertib 0.062 | [5] 0.129 | [6] -0.013 | entospletinib 0

STK26 (UniProt Q9P289)
Chain of UniProt Q9P289 (Q9P289 whole entry, looked up): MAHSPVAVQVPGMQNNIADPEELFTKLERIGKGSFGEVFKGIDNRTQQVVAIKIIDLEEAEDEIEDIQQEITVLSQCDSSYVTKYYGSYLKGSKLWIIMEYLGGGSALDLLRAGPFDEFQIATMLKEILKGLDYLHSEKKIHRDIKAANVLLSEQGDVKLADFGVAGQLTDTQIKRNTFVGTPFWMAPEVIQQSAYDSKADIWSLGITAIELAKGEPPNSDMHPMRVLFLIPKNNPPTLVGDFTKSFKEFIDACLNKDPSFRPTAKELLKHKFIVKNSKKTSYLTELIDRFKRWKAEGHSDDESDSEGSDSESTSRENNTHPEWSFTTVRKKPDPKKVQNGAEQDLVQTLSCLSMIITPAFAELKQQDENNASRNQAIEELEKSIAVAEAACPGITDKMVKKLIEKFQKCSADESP
inactive: [1] 0.07 | [2] -0.005 | [3] -0.111 | [4] -0.057 | entinostat -0.063 | vorinostat 0.034 | citarinostat 0.092 | silmitasertib 0.069 | [5] -0.017 | [6] -0.007 | entospletinib -0.022

SPCS2 (UniProt Q15005)
inactive: [1] 0 | [2] -0.002 | [3] -0.072 | [4] 0.143 | entinostat 0.016 | vorinostat 0.024 | citarinostat 0.224 | silmitasertib -0.001 | [5] -0.021 | [6] 0.23 | entospletinib -0.145

SP1 (UniProt P08047)
inactive: [1] -0.017 | [2] 0.011 | [3] 0.1 | [4] -0.001 | entinostat -0.005 | vorinostat 0.052 | citarinostat -0.057 | silmitasertib -0.007 | [5] 0.088 | [6] -0.088 | entospletinib 0.068

STK25 (UniProt O00506)
inactive: [1] -0.029 | [2] -0.06 | [3] -0.136 | [4] -0.08 | entinostat -0.016 | vorinostat 0.042 | citarinostat -0.026 | silmitasertib 0.078 | [5] -0.064 | [6] -0.034 | entospletinib -0.104

STOM (UniProt P27105)
inactive: [1] -0.104 | [2] -0.043 | [3] -0.069 | [4] -0.019 | entinostat -0.003 | vorinostat 0.025 | citarinostat 0.007 | silmitasertib 0.067 | [5] 0.042 | [6] -0.091 | entospletinib 0.048

SURF1 (UniProt Q15526)
inactive: [1] -0.007 | [2] 0.014 | [3] -0.176 | [4] -0.135 | entinostat 0.077 | vorinostat 0.059 | citarinostat 0.112 | silmitasertib -0.04 | [5] -0.031 | [6] -0.043 | entospletinib 0.029

SUGP1 (UniProt Q8IWZ8)
inactive: [1] 0 | [2] -0.05 | [3] -0.073 | [4] -0.071 | entinostat 0.054 | vorinostat 0.077 | citarinostat 0.074 | silmitasertib 0.101 | [5] -0.065 | [6] 0.045 | entospletinib -0.04

SMIM20 isoform 2 (UniProt Q8N5G0)
Chain of UniProt Q8N5G0 (Q8N5G0 whole entry, looked up): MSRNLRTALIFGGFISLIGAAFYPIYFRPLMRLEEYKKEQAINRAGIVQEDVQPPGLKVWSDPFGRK
inactive: [1] -0.056 | [2] -0.032 | [3] 0 | [4] 0.002 | entinostat 0.031 | vorinostat 0.057 | citarinostat -0.004 | silmitasertib -0.01 | [5] -0.154 | [6] -0.049 | entospletinib 0.008

STAM2 (UniProt O75886)
inactive: [1] -0.111 | [2] -0.136 | [3] -0.133 | [4] -0.101 | entinostat 0.012 | vorinostat 0.04 | citarinostat 0.026 | silmitasertib 0.049 | [5] -0.041 | [6] 0.064 | entospletinib 0.052

STK39 (UniProt Q9UEW8)
inactive: [1] -0.064 | [2] 0.034 | [3] -0.146 | [4] -0.028 | entinostat 0.069 | vorinostat 0.063 | citarinostat 0.051 | silmitasertib 0.003 | [5] 0.003 | [6] -0.072 | entospletinib -0.007

TBC1D23 (UniProt Q9NUY8)
inactive: [1] 0.015 | [2] -0.135 | [4] -0.009 | entinostat 0.06 | vorinostat 0.115 | citarinostat 0.045 | silmitasertib 0.02 | [5] -0.073 | [6] -0.047 | entospletinib -0.045
active: [3] -0.33

SREK1 isoform 2 (UniProt Q8WXA9)
inactive: [1] 0.194 | [2] -0.068 | [3] 0.03 | [4] -0.208 | entinostat 0.012 | vorinostat 0.05 | citarinostat 0.129 | silmitasertib -0.148 | [5] 0.059 | [6] -0.213 | entospletinib -0.026

TAMM41 isoform 3 (UniProt Q96BW9)
Chain of UniProt Q96BW9 (Q96BW9 whole entry, looked up): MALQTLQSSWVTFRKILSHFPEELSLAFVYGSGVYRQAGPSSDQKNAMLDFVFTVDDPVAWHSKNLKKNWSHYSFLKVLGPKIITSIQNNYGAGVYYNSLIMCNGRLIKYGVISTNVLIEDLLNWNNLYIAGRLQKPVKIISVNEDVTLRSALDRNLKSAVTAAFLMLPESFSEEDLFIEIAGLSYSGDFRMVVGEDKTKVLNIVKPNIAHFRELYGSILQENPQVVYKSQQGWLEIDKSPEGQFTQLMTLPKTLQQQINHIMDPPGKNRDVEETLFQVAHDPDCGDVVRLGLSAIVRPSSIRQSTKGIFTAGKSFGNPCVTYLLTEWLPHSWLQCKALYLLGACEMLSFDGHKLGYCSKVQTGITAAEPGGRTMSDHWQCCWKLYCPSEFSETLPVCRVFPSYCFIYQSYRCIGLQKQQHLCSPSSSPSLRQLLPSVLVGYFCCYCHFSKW
inactive: [1] 0.001 | [2] -0.052 | [3] -0.148 | [4] -0.059 | entinostat 0.022 | vorinostat 0.023 | citarinostat 0.013 | silmitasertib -0.004 | [5] -0.125 | [6] -0.043 | entospletinib -0.039

SNX12 isoform 1 (UniProt Q9UMY4)
Chain of UniProt Q9UMY4 (Q9UMY4 whole entry, looked up): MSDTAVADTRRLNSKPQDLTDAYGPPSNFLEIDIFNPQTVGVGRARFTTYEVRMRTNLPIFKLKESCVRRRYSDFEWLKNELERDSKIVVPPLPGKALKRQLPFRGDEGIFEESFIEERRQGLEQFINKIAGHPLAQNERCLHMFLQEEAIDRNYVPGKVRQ
inactive: [1] -0.022 | [4] 0.019 | entinostat 0.046 | vorinostat 0.035 | citarinostat 0.102 | silmitasertib 0.06 | [5] -0.081 | [6] -0.066 | entospletinib -0.005
active: [2] -0.225 | [3] -0.22

TJP1 (UniProt Q07157)
Chain of UniProt Q07157 (Q07157 whole entry, looked up): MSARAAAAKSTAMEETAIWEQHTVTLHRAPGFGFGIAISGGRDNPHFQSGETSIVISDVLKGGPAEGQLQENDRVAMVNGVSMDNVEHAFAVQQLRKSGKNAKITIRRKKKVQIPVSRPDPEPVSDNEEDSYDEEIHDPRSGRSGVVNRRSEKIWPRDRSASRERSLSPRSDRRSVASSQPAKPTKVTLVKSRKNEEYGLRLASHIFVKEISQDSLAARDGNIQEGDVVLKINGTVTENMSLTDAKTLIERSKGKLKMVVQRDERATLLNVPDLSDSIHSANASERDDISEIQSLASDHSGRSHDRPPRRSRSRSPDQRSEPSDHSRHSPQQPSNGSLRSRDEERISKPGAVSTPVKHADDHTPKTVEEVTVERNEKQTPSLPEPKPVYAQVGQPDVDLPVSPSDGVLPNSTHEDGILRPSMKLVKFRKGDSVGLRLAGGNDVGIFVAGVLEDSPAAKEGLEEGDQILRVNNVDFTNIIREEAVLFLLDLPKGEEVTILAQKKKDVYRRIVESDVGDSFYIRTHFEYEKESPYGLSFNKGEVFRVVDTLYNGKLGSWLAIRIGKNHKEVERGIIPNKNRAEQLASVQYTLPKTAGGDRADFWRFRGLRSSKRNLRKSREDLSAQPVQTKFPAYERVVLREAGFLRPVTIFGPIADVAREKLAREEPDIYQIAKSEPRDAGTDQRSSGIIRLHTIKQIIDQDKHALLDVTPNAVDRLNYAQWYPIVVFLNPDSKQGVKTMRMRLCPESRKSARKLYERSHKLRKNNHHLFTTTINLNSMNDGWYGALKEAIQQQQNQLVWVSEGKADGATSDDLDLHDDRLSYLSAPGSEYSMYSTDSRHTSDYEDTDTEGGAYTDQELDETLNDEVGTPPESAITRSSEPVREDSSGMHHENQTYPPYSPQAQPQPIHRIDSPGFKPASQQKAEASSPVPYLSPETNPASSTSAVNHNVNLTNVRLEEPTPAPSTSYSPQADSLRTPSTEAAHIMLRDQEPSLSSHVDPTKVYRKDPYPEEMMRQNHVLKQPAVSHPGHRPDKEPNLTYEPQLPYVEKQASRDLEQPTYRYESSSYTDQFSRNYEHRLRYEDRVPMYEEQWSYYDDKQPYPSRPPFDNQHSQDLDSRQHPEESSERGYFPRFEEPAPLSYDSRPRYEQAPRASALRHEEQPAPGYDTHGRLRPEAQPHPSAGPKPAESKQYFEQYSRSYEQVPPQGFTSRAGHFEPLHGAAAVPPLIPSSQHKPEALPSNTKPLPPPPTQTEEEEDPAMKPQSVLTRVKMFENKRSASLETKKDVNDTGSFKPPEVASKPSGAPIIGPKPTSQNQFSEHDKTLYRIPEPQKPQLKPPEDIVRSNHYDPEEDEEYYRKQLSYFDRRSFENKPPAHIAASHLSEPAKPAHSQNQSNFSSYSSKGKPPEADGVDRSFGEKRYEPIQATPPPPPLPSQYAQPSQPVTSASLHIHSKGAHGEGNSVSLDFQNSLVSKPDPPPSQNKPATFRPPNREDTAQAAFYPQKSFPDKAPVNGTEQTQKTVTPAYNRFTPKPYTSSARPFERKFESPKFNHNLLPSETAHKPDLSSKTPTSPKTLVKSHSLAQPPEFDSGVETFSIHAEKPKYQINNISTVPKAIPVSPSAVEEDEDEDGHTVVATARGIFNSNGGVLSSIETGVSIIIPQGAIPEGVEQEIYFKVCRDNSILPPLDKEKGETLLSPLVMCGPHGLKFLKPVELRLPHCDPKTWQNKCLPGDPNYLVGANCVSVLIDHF
inactive: [1] -0.043 | [2] -0.067 | [3] 0.033 | [4] -0.071 | entinostat 0.044 | vorinostat 0.049 | citarinostat 0.041 | silmitasertib -0.158 | [5] -0.056 | [6] -0.092 | entospletinib 0.009

SLC4A2 (UniProt P04920)
active: [3] -0.204
inactive: [1] -0.048 | [2] -0.055 | [4] -0.123 | entinostat 0.028 | vorinostat 0.023 | citarinostat -0.072 | silmitasertib 0.019 | [5] 0.016 | [6] -0.084 | entospletinib 0.028

SSRP1 (UniProt Q08945)
inactive: [1] -0.017 | [2] -0.012 | [3] -0.078 | [4] 0.003 | entinostat 0.007 | vorinostat 0.059 | citarinostat 0.155 | silmitasertib 0.007 | [5] -0.171 | [6] -0.013 | entospletinib -0.027

TAX1BP1 (UniProt Q86VP1)
Chain of UniProt Q86VP1 (Q86VP1 whole entry, looked up): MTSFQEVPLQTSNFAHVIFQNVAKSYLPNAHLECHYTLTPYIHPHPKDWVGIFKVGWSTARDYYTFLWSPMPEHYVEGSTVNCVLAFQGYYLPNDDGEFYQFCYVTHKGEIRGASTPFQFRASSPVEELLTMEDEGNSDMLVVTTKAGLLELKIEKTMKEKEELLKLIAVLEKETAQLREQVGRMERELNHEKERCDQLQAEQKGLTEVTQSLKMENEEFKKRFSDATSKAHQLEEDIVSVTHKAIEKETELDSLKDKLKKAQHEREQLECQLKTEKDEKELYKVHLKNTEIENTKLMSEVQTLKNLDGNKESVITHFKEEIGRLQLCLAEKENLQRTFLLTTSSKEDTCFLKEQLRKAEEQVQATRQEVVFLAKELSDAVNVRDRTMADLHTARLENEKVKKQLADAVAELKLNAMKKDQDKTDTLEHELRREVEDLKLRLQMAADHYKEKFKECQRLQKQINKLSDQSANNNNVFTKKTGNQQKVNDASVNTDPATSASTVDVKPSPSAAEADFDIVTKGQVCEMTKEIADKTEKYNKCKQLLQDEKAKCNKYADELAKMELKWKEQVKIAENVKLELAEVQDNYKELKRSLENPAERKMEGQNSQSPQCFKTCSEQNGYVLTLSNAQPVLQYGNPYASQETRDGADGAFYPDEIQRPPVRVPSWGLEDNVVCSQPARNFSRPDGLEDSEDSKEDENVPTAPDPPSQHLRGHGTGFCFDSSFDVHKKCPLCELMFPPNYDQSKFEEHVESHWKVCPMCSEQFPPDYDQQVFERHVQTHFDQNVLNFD
inactive: [1] 0.028 | [2] -0.062 | [3] -0.202 | [4] -0.102 | entinostat -0.013 | vorinostat -0.183 | citarinostat 0.061 | silmitasertib 0.042 | [5] -0.011 | [6] -0.081 | entospletinib 0.029

THRAP3 (UniProt Q9Y2W1)
Chain of UniProt Q9Y2W1 (Q9Y2W1 whole entry, looked up): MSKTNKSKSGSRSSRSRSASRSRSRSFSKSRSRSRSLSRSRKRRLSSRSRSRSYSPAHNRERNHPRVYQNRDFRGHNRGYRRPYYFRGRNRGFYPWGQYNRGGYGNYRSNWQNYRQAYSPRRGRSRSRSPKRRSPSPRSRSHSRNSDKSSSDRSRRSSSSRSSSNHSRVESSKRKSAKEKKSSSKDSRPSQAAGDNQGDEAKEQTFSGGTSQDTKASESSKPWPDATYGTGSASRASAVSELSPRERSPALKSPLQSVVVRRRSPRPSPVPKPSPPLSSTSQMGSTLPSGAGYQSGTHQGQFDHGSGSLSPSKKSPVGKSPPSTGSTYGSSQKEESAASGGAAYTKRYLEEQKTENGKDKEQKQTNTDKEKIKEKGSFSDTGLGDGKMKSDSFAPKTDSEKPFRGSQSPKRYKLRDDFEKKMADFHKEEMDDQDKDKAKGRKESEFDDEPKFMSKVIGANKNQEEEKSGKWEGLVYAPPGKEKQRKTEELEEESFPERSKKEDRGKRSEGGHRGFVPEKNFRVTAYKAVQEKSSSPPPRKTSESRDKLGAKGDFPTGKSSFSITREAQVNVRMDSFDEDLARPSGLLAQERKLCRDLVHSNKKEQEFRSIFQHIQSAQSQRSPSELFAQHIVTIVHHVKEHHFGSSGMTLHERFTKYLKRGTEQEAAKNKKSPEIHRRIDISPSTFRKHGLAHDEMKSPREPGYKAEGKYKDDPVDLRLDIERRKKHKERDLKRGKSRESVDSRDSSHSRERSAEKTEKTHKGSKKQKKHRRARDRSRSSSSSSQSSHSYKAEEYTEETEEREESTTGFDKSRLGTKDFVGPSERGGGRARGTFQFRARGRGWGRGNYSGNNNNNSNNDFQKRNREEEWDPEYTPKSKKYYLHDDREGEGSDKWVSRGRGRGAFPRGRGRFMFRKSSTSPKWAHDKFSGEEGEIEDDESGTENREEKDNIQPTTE
inactive: [1] -0.02 | [2] -0.076 | [3] -0.153 | [4] -0.037 | entinostat 0.024 | vorinostat 0.021 | citarinostat 0.005 | silmitasertib -0.169 | [5] -0.026 | [6] -0.257 | entospletinib 0.09

SPTBN1 (UniProt Q01082)
inactive: [1] -0.051 | [2] -0.04 | [3] -0.041 | [4] -0.016 | entinostat 0.011 | vorinostat 0.026 | citarinostat -0.009 | silmitasertib 0.127 | [5] 0.009 | [6] -0.007 | entospletinib 0.024

SLC25A42 (UniProt Q86VD7)
inactive: [1] 0.121 | [2] 0.021 | [3] -0.015 | [4] 0.05 | entinostat -0.027 | vorinostat -0.102 | citarinostat -0.015 | silmitasertib -0.033 | [5] -0.034 | [6] -0.046 | entospletinib 0.055

TBC1D10B (UniProt Q4KMP7)
active: [6] -0.283
inactive: [1] -0.141 | [2] 0.007 | [3] 0.038 | [4] -0.027 | entinostat 0.017 | vorinostat -0.03 | citarinostat 0.039 | silmitasertib -0.009 | [5] -0.005 | entospletinib 0

TIMM29 (UniProt Q9BSF4)
inactive: [1] -0.16 | [2] -0.024 | [3] -0.069 | [4] -0.011 | entinostat -0.04 | vorinostat -0.093 | citarinostat -0.016 | silmitasertib 0.006 | [5] -0.08 | [6] -0.004 | entospletinib 0.033

SPAG9 (UniProt O60271)
inactive: [1] -0.042 | [2] -0.13 | [3] -0.123 | [4] -0.055 | entinostat 0.034 | vorinostat 0.023 | citarinostat 0.01 | silmitasertib 0.038 | [5] -0.014 | [6] -0.024 | entospletinib 0.024

Source: the supplement of paper PMC10849652
